The values below come from PubChem BioAssay (Tox21).

“And” between values parts separate entries of the source, which are not always exact repeats. Equal entries are not always repeated. Inconclusive results are not listed. Where a call stands in place of a potency, no number is given. The source holds several records for some structures; these can differ, active in one and inactive in another. The source made the active and inactive calls. Calls come from the whole dose curve.
Potency is the fitted concentration of half-maximal effect.

The nature of the assay: qHTS assay for small molecule agonists of the p53 signaling pathway - cell viability (AID 651633).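 For activity change, negative = cytotoxicity: p53RE-bla HCT reporter cells with a stable beta-lactamase p53 reporter.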 Note: nearly all actives have a fitted effect of over 30% in size. The conditions noted are these: p53RE-bla HCT-116 viability, ATP luminescence, 16 h; series mostly up to 83.3 µM; activity change, negative = cytotoxicity: at the top concentration. Summed up:
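p53RE-bla cells were treated with compound for 16 hours at 37 C. Cytotoxicity was then measured as CellTiter-Glo luminescence after 30 min at room temperature.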
On to `CCCCCCC(C)O` (centres undefined), for which the “activity change, negative = cytotoxicity” value is -13.2% (inactive).
In the case of `C1COCCN1`, the Potency entry is “inactive”.
With `CCCCCC1C(=O)CCC1CC(=O)OC` (centres undefined), the Potency entry was “inactive”.
Turning to `O=Cc1ccccc1C=O`, the Potency is 11.9 µM (active) and 12.2 µM (active).
On the same count and under the same terms, next, `OCCNCCO`: 19.3 µM (active) and inactive.
`CN(C)CCCN1c2ccccc2Sc2ccc(Cl)cc21`: the “activity change, negative = cytotoxicity” value is -24.6% (inactive).
For the compound `OC[C@H]1O[C@@H]2O[C@H]3[C@H](O)[C@@H](O)[C@@H](O[C@H]4[C@H](O)[C@@H](O)[C@@H](O[C@H]5[C@H](O)[C@@H](O)[C@@H](O[C@H]6[C@H](O)[C@@H](O)[C@@H](O[C@H]7[C@H](O)[C@@H](O)[C@@H](O[C@H]1[C@H](O)[C@H]2O)O[C@@H]7CO)O[C@@H]6CO)O[C@@H]5CO)O[C@@H]4CO)O[C@@H]3CO`, the Potency entry was “inactive”.
Turning to `Nc1ccc2c(c1)C(=O)c1ccccc1C2=O`, the Potency entry is “inactive”.
Still for that read-out and setting: next, `O=C(O)CCCCCCCCCCCC(=O)O`: “inactive”; `O=C(O)COCCN1CCN(C(c2ccccc2)c2ccc(Cl)cc2)CC1` (centres undefined): “inactive”; `COc1ccc(-c2coc3cc(O)cc(O)c3c2=O)cc1`: “inactive”.
On to `CC(=O)Oc1c(C)c(C)c2c(c1C)CC[C@@](C)(CCC[C@H](C)CCC[C@H](C)CCCC(C)C)O2`, for which the Potency result was “inactive”.
Still for that read-out and setting: next, `C=C[C@@]1(C)CC(=O)[C@]2(O)[C@@]3(C)[C@@H](O)CCC(C)(C)[C@@H]3[C@H](O)[C@H](OC(C)=O)[C@@]2(C)O1`: “inactive”.
For the compound `C1CN(SSN2CCOCC2)CCO1`, the Potency result was “inactive”.
Turning to `CCC(=O)O[C@H]1[C@H](O[C@@H]2[C@@H](C)[C@H](O[C@H]3C[C@@](C)(OC)[C@@H](O)[C@H](C)O3)[C@@H](C)C(=O)O[C@H](CC)[C@@](C)(O)[C@H](O)[C@@H](C)C(=O)[C@H](C)C[C@@]2(C)O)O[C@H](C)C[C@@H]1N(C)C`, the Potency was 13.3 µM (active).
Regarding `IC(I)I`, the Potency result is “inactive”.
For the compound `CC1(C)NC(=O)N(c2ccc([N+](=O)[O-])c(C(F)(F)F)c2)C1=O`, the Potency result is “inactive”.
On to `CN1CCOCC1`, for which the Potency result was “inactive”.
As for `CC(=O)O[C@]1(C(C)=O)CC[C@H]2[C@@H]3C=C(C)C4=CC(=O)CC[C@]4(C)[C@H]3CC[C@@]21C`, the “activity change, negative = cytotoxicity” value was -23.2% (inactive).
With `O=[Se](O)O`, the Potency entry was “inactive”.
Take `C=C[Si](OCCOC)(OCCOC)OCCOC`: the Potency entry was “inactive”.
For `Cc1ccc(C)c(O)c1`, the Potency result is “inactive”.
With `COc1cc([C@H]2Oc3cc([C@H]4Oc5cc(O)cc(O)c5C(=O)[C@@H]4O)ccc3O[C@@H]2CO)ccc1O`, the Potency entry was “inactive”.
Still for that read-out and setting: for `C=CC(C)(O)CCC=C(C)C` (centres undefined) the value was “inactive”.
As for `Cc1ccc(C(C)(C)C)cc1`, the Potency entry was “inactive”.
For `Clc1ccc(Sc2cc(Cl)c(Cl)cc2Cl)cc1`, the Potency result is “inactive”.
Consider `O=C(O)c1ccc(O)cc1`, for which the Potency result was “inactive”.
Take `Cc1ccc(S(=O)(=O)NCl)cc1`: the Potency result was “inactive”.
Consider `CN(Cc1cnc2nc(N)nc(N)c2n1)c1ccc(C(=O)N[C@@H](CCC(=O)O)C(=O)O)cc1`, for which the Potency was 168 nM (active) and 48.6 nM (active).
On to `O=C(O)c1cc(=O)[nH]c(=O)[nH]1`, for which the Potency entry was “inactive”.
Turning to `CC[C@]12CCCN3CCc4c(n(c5ccccc45)[C@@](O)(C(=O)OC)C1)[C@@H]32`, the Potency result is “inactive”.
`FC(F)(F)C(Cl)Br` (centres undefined): the Potency entry is “inactive”.
On to `NCCOCCO`, for which the Potency result was “inactive”.
Turning to `CN(C)/N=N/c1nc[nH]c1C(N)=O`, the Potency result is “inactive”.
As to `CC1(C)C(C=C(Cl)Cl)C1C(=O)OCc1cccc(Oc2ccccc2)c1` (centres undefined), the Potency entry is “inactive”.
Take `Cc1cccc(Nc2ccccc2C(=O)O)c1C`: the Potency result is “inactive”.
As for `NCCN`, the Potency entry was “inactive”.
Consider `[O-]/[N+](=N\O)c1ccccc1`, for which the Potency entry is “inactive”.
The same measure, in the same setting: for `CC(=O)Oc1ccc(C(c2ccc(OC(C)=O)cc2)c2ccccn2)cc1` the value was 668 nM (active) and 483 nM (active).
